Ba/F3 V617F tox = lowers viability of Ba/F3 cells expressing EpoR and JAK2V617F; ATP luminescence; inhibition, % at 5.6 µM; 1.1% of 220,000 active;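 active means inhibition above the campaign mean plus 3 SD over all tested compounds, cut at about 24% in these data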;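 further: cytokine-independent growth of Ba/F3 cells driven by EpoR plus mutant JAK2; 0% = DMSO-treated cells and 100% = JAK inhibitor I control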
APP 5UTR inh = APP translation inhibition; SH-SY5Y APP 5'UTR-luciferase reporter, luminescence; inhibition, % at 2 µM; 0.82% of 190,000 active;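 active means inhibition above a set limit, derived from the sample mean plus 3 SD, cut at about 45% in these data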
aSyn 5UTR inh = MLPCN primary screen, SNCA 5' untranslated region. AID 1813. alpha-synuclein 5'UTR reporter, inhibitor activity. 0.82% of 300,000 active. inhibition, % (tested at 7.5 µM); in the data active means inhibition above about 60%;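 further: H4 neuroglioblastoma cells stably carrying SNCA 5'UTR luciferase fusion; 0% = DMSO wells and 100% = positive control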
KLF5 inhibitor = kruppel-like factor 5 inhibition | DLD-1 KLF5 promoter-luciferase reporter, luminescence | inhibition, % at 5 µM | 0.23% of 290,000 active | AID 1700;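 active means inhibition above a per-plate limit of that plate's mean compound inhibition plus 3 SD, cut at about 60% in these data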;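 further: 0% = DMSO wells and 100% = LY294002 at 200 µM; higher means less KLF5 promoter-driven luciferase light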
BaF3 tox = reduces parental Ba/F3 cell viability, JAK2V617F counter-screen | CellTiter-Glo ATP luminescence | inhibition, % at 5.6 µM | 1.1% of 220,000 active;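 active means inhibition above a per-campaign cutoff, the mean inhibition of all tested compounds plus 3 SD, cut at about 27% in these data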;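 further: 0% = DMSO wells and 100% = JAK Inhibitor I control wells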
IEC-6 cytotox = IEC-6 cytotoxicity, counter-screen for KLF5 inhibitors | AID 1825 | 0.78% of 290,000 active | luminescence viability | inhibition, % at 5 µM;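 further: 0% = plate median of test compound wells and 100% = cytotoxic reference compound wells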
IEC-6 tox confirm = IEC-6 cytotoxicity, confirmation assay; shares compounds with IEC-6 cytotox; IEC-6 rat intestinal epithelial viability, luminescence; inhibition, % at 5 µM; 63% of 1,900 active; AID 1907;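 further: 0% = vehicle and 100% = reference cytotoxic drug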
Starred values were filed as active, the others as inactive; nt = not tested or not shown. Only some compounds are listed: those with a hit (about 2.1% of all), similar ones and a draw of the others. Unless noted, no stated cut-off is given here; in the data, active means inhibition above about 22%; inactive means the rest.

SMILES	Ba/F3 V617F tox	APP 5UTR inh	aSyn 5UTR inh	KLF5 inhibitor	BaF3 tox	IEC-6 cytotox	IEC-6 tox confirm
COc1ccc(NC(=O)Cn2ncc(Cl)c(Cl)c2=O)cc1S(=O)(=O)N1CCOCC1	-4	-4	-32	12	-6	41*	7
c1ccc(-n2nnnc2Cc2nnnn2-c2ccccc2)cc1	5	4	10	-10	3	8	nt
Cn1c(CNC(=O)c2ccco2)nnc1SCC(=O)Nc1ccccc1Cl	nt	nt	-9	nt	nt	nt	nt
Cc1cccc(CS(=O)(=O)c2ncc(Cl)c(C(=O)Nc3nnc(C(C)C)s3)n2)c1	nt	nt	-98	25	nt	60*	14
Fc1ccc(-c2csc(Nc3ccccn3)n2)cc1	nt	nt	-77	-278	nt	32*	10
CCOc1c(Br)cc(C(=O)N2CCCN(C)CC2)cc1OC	nt	nt	0	12	nt	0	nt
Cc1cccc(-c2nnc3n2N=C(c2ccccc2Br)CS3)c1	37*	-16	39	7	33*	34*	21
O=C(Nc1ccc(Cl)cn1)c1cccc2ccccc12	nt	nt	-18	-3	nt	44*	25*
C#Cc1ccc([C@H]2C=C(C(=O)NCc3nc4ccccc4[nH]3)O[C@@H](OCC)[C@@H]2CCCO)cc1	nt	nt	7	nt	nt	nt	nt
CC(=O)Nc1nn(C)c2nc(C)cc(C)c12	4	-6	-2	-12	5	6	nt
COc1cc(CC(=O)OCC(=O)c2ccc3c(c2)OCCO3)cc(OC)c1OC	72*	94*	100*	42	79*	88*	56*
N/C(=N\OC(=O)c1ccc([N+](=O)[O-])cc1)c1cccnc1	-3	-25	-92	-32	2	3	nt
Cc1cc2c(NCCc3ccccc3)ncnc2s1	nt	nt	-64	-103	nt	22*	22*
Oc1cccc(/C=N/NC(=S)NCCN2CCOCC2)c1O	0	3	-7	-26	0	-3	nt
CC(C)(C)NC(=O)CN(Cc1ccc2c(c1)OCO2)C(=O)CNS(=O)(=O)c1ccccc1	nt	nt	11	-43	nt	-2	nt
CCOc1ccc(C2=Nn3c(nnc3-c3ccco3)SC2)cc1	-1	9	23	-61	0	8	nt
Cc1cc(N/N=C/c2ccc(O)cc2O)nc(-n2nc(C)cc2C)n1	-3	53*	72*	36	4	79*	47*
Cn1c(Cl)cnc1C1CC(=O)c2cc(Cl)ccc2O1 (stereo unspecified)	55*	27	33	-10	50*	70*	9
CSc1ccc(Cl)c(C(=O)NCCCn2ccnc2)c1	nt	nt	4	-36	nt	-1	nt
COc1cc(/C=C/c2ccc(O)cc2)cc(OC)c1	11	nt	-156	-81	-5	8	nt
COc1ccc(-c2nn(-c3ccccc3)cc2/C=N/n2cnnc2)cc1OC	-2	-1	10	4	3	0	nt
O=C(c1ccco1)N(Cc1cc2ccccc2[nH]c1=O)C1CCCCC1	-5	-14	13	5	-4	2	nt
Cc1ncsc1CCOC(=O)c1ccc(Cl)cc1	3	-6	-39	-7	9	-9	nt
CS(=O)(=O)c1nc(-c2ccc(Br)cc2)cc(-c2ccccc2)c1C#N	1	2	-3	-30	5	-1	nt
O=C(O)c1cccc(NC(=O)C23CC4CC(C2)CC(n2cnc(Cl)n2)(C4)C3)c1	2	43	1	-17	5	4	nt
SMILES	Ba/F3 V617F tox	APP 5UTR inh	aSyn 5UTR inh	KLF5 inhibitor	BaF3 tox	IEC-6 cytotox	IEC-6 tox confirm
Cc1c(C)n(Cc2ccc(F)cc2)c2ccc(C(=O)NCCN3CCOCC3)cc12	nt	nt	13	10	nt	-2	nt
COc1cc(CC(=O)N(c2ccccc2)c2nc(C)cs2)cc(OC)c1OC	1	7	-6	-7	8	-4	nt
C1=Nc2c(Nc3ccccc3)ncnc2Oc2ccccc21	-4	-6	-12	-39	6	53*	33*
O=C(NCc1cccnc1)c1ccc(NC(=O)c2ccc([N+](=O)[O-])cc2)cc1	nt	nt	24	-20	nt	87*	59*
CC(=O)/C(C#N)=C1\NC(=O)C(Cc2ccccc2Cl)S1 (stereo unspecified)	4	4	-48	21	5	78*	60*
COc1ccc(C2=Nn3c(nnc3-c3ccc(OC)cc3)SC2)cc1	64*	93*	100*	53	76*	82*	58*
C=CCc1cccc(/C=N/NC(=O)c2ccccc2OC)c1O	-1	8	8	-13	4	41*	19
CC1=C/C(=N\NC(=S)Nc2cccnc2)CC(C)(C)C1	8	-1	-25	-8	7	29*	59*
CCN(CC)C(=S)Nc1ccc(OC)cc1	-4	4	4	3	1	-6	nt
COc1ccc(Nc2c3ccccc3nc3ccccc23)cc1	nt	nt	-55	-5	nt	74*	31*
CC(=O)c1ccc(C(=O)N2CCc3c([nH]c4ccccc34)C2c2cccc(C)n2)s1 (stereo unspecified)	-2	nt	15	-11	-2	4	nt
CCOc1ccc(/C=C/c2nc(C#N)c(NCCCOC)o2)cc1	nt	nt	-150	54	nt	74*	61*
COc1ccc(/C(C)=N/NC(=S)NCCc2ccccc2)c(O)c1	nt	nt	-3	-2	nt	40*	2
Cc1ccccc1OCC(O)CNC1CCC(NCC(O)COc2ccccc2C)CC1 (stereo unspecified)	nt	nt	99*	-34	nt	101*	101*
Cc1ccc(Nc2nc(N3CCOCC3)nc(N3CCOCC3)n2)cc1C	nt	nt	-1	-6	nt	84*	88*
CCC(CC)c1nnc(NC(=O)c2ccc3ccccc3n2)s1	-3	-96	-86	2	4	35*	3
O=C(O)CCNc1ccc(NCCC(=O)O)c2c1C(=O)c1ccccc1C2=O	nt	nt	15	-1	nt	24*	10
Cc1cc(/C=N/Nc2ccc([N+](=O)[O-])cn2)c(C)n1-c1ccccc1	6	-8	-137	-16	17	-7	nt
CCN1C(=O)C(O)(C2COC(C)(C)CC2=O)c2cc(Br)ccc21 (stereo unspecified)	22	5	6	-5	33*	84*	1
CCN(c1ccccc1)S(=O)(=O)c1ccc(Oc2ccc(-n3ccnc3)cc2)nc1	11	2	103*	-7	20	30*	29*
Cc1cc(NC(=O)c2cc(-c3ccccn3)nc3ccc(Br)cc23)no1	nt	nt	44	-8	nt	4	nt
CCC(NC(=O)Nc1nnc(C(F)(F)F)s1)(C(F)(F)F)C(F)(F)F	98*	-2	109*	-9	89*	26*	92*
COc1ccc(-c2cc(=O)c3ccccc3o2)cc1	nt	nt	-216	nt	nt	nt	nt
O=C(NCCn1cccn1)C1CCC(=O)N(CCc2ccc(Cl)cc2)C1 (stereo unspecified)	nt	nt	17	-20	nt	2	nt
Cc1ccc(Nc2nc(-c3ccncc3)cs2)cc1	0	-129	-331	-93	7	27*	84*
Cc1cccc(C(=O)N2CCN(Cc3nc4sc5c(c4c(=O)[nH]3)CCCC5)CC2)c1	nt	nt	28	-9	nt	-2	nt
N/C(=N\OCc1ccc([N+](=O)[O-])cc1)c1ccncc1	4	-42	-83	-29	2	-6	nt
